Results on 107 molecules are retold here after PubChem BioAssay AID651828 (ICCB-Longwood Screening Facility, Harvard Medical School, 2012).

Hit rate of the full screen: of about 20,000 compounds, about 25 (0.1%) were called active. The entries come from a sample that favours actives as a whole. A number with no mark means an inactive call. Cut-off read from the data, not from the text of the source: active = % bound below about 75%; inactive = the rest.

Nucleoprotein (Rift valley fever virus (strain ZH-548 M12)), sequence (P21700 whole entry, looked up): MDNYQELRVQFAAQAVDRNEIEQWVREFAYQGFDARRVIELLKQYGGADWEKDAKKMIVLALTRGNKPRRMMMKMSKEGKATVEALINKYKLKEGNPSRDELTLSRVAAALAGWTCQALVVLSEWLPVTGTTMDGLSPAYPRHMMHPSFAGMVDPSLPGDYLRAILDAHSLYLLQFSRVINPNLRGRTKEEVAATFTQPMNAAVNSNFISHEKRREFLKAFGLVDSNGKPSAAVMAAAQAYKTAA

The assay has as its target Nucleoprotein (Rift valley fever virus (strain ZH-548 M12)) (UniProt P21700). Description: inhibitors of RVFV nucleoprotein–RNA binding, primary screen, biochemical, fluorescence polarization (AID 651828). To be noted: RVFV N-RNA binding, stronger effect = lower value, concentration not given here. In general terms: Fluorescence polarisation rises when a labelled molecule tumbles more slowly, as on binding a larger partner.
Turning to `O=C(O)c1cc(N=Cc2ccccc2)ccc1O`, the % bound was 108%. For `Cc1ccc(C(=O)c2sc3[nH]c(=O)c(C(=O)O)cc3c2N)cc1`, the % bound was 97.7%. To `Cc1ccc(NC(=O)Nc2c(C)noc2-c2ccc(C(F)(F)F)cc2)cc1` belongs 97.4%. As to `CC(C)(C)c1ccc(CSc2nc3c(c(=O)[nH]2)CCC3)cc1`, the % bound is 91%. To `CC(Cn1cnc2ccccc21)C(=O)N/N=C/c1ccccc1` (configuration not stated) belongs 98.5%. With `COc1ccc(N2CCN(C(C)=C3C(=O)c4ccccc4C3=O)CC2)cc1`, the % bound is 96.4%. To `O=C(NCCSCc1ccco1)C1CCC1` belongs 98.2%; to `COC(=O)c1sc(-c2cccs2)cc1NS(=O)(=O)c1cn(C)cn1`, 98.3%; to `CC(c1ccccc1)n1c(SCc2nc(-c3ccc(C(C)(C)C)cc3)no2)n[nH]c1=O` (configuration not stated), 95.1%. To `CC(C)NS(=O)(=O)c1ccc(NC(=O)C2CCCCC2)cc1` belongs 98%. The value for `Nc1cc(-c2ccccc2)[nH]n1` was 94.5%; that for `O=C(c1cccs1)c1coc2c1cc(O)c1ccccc12` was 94.6%; that for `CCOC(=O)c1ccc(CC(=O)c2cc(CC)c(O)cc2O)o1` was 105%. For the molecule `CN(C)NS(=O)(=O)C1CCS(=O)(=O)C1` (configuration not stated), the % bound is 93%. With `CN(C)C(=O)c1cc(Br)ccc1Cl`, the % bound is 99.9%. To `N#Cc1cccc2c1-c1ccccc1C2` belongs 96%; to `Cc1c(Cl)cccc1NC(=O)CCn1cnc2ccccc2c1=O`, 81.8%.

Take `COC(=O)C12CCC(C)(C(=O)O1)C2(C)C` (configuration not stated): the % bound was 90.1%. To `CC(=O)Nn1nc2c(n1)C(=NNC(=O)c1ccccc1)c1nn(NC(C)=O)nc1C2=NNC(=O)c1ccccc1` belongs 98.5%; to `c1ccc2c(c1)CC(Nc1ccc3cn[nH]c3c1)C2`, 84.9%; to `CCc1ccc(NC(=O)C(CC)CC)cc1`, 97.6%.

As for `CCSc1nc2ccccc2c(=O)n1C`, the % bound is 96.2%.

For `C/C(=N/NC(=O)c1ccoc1C)c1ccc(NC(=O)c2ccco2)cc1`, the % bound was 91.1%. For `CCOc1ccc(C(=O)Nc2cccc(-c3ccc4nncn4n3)c2)cc1`, the % bound was 107%. The value for `CC12CN3CC(C)(CN(C1)C31C(=O)Nc3ccccc31)C2O` (configuration not stated) was 103%; that for `O=S(=O)(c1ccccc1)c1ccc(I)cc1` was 96.7%; that for `CCC(=O)Nc1ccc(C(=O)n2nnc3ccccc32)cc1` was 94.2%.

As for `COc1ccc(-c2nc3c(c(=O)c4ccccc4n3C)c(=O)n2Cc2ccco2)cc1`, the % bound was 95.8%. On to `Cc1nnsc1C(=O)Nc1ccc(C(N)=O)cc1`, for which the % bound was 96.7%. The value for `CC1CCCCN1S(=O)(=O)CCNC(=O)c1ccccc1` (configuration not stated) was 89.1%; that for `CC1(C)C(=O)C2(C(=O)Nc3cccc(C(F)(F)F)c3)CCC1C2` (configuration not stated) was 98.6%; that for `CN(C)S(=O)(=O)c1ccc(C(=O)Nc2nnc(C3CC3)o2)cc1` was 107%. Regarding `NS(=O)(=O)c1ccc(NS(=O)(=O)/C=C/c2ccccc2)cc1`, the % bound is 80.7%.

On to `Cc1ccc2oc(C(=O)N(C)c3ccccc3)c(C)c2c1`, for which the % bound is 97.6%. The value for `CC(C)=N/N=C1/NC(=O)C(CC(=O)Nc2cccc3ccccc23)S1` (configuration not stated) was 96.1%.

As for `CS(=O)(=O)Cc1ccccc1`, the % bound is 97.7%.

For `Cc1c(C(=O)NCCN2CCOCC2)sc2nc(-c3ccc(F)cc3)cn12`, the % bound was 97%. Regarding `Cc1onc(-c2ccccc2Cl)c1C(=O)N(Cc1nc(-c2ccccc2)no1)C(C)C`, the % bound is 89%. The value for `O=C(CC(F)(F)F)Nc1ccccn1` was 94%; that for `CC(C)Nc1ncccn1` was 104%. For `O=C(OCCN1C(=O)c2ccccc2C1=O)Oc1ccccc1`, the % bound is 93.9%.

Take `COc1ccc(NC(=O)COc2cccc3c2CCN(C)C3=O)cc1`: the % bound was 90.3%. Take `O=c1[nH]c(=S)[nH]c(O)c1C=NC12CC3CC(CC(C3)C1)C2`: the % bound was 91.6%. The value for `C[C@H](N[C@@H](CCc1ccccc1)C(=O)O)C(=O)N1Cc2ccccc2C[C@H]1C(=O)O` was 100%; that for `CNC(=O)O/N=C/c1nn(C)cc1Br` was 94.8%. Turning to `Nn1c(Cc2ccccc2)nnc1SCC(=O)Nc1ccccc1F`, the % bound is 91.9%. To `N#CCCSc1nccn1Cc1ccccc1` belongs 106%. The value for `CC1(C)C/C(=N/O)c2ccoc2C1` was 97.9%.

For `CC(C)(O)C(/C=C/c1ccccc1)=N/NC(N)=O`, the % bound was 96.4%. To `Cc1[nH]nc2c1C1C(C2)C1(C)C` (configuration not stated) belongs 96.4%; to `COc1ccc2oc(=O)c(S(=O)(=O)c3ccccc3)cc2c1`, 85%. Regarding `Nc1nonc1C(=NCc1ccccc1)NO`, the % bound was 96.3%.

Consider `CC1CCN(CC(=O)Nc2nccs2)CC1`, for which the % bound is 91.9%.

Take `O=C(CC12CC3CC(CC(C3)C1)C2)Nc1ccc(N2CCN(C(=O)c3ccco3)CC2)cc1`: the % bound is 89.8%. To `COc1ccc(CCNC(N)=O)cc1OC` belongs 94.3%.

On to `COc1ccc(C(C)=CC(=O)C(C)(C)C)cc1`, for which the % bound is 96.7%. Turning to `CN(C(=O)c1cc2cccnc2n(C)c1=O)c1ccccc1`, the % bound was 93.7%. To `CCN(CC)CCN1C(=O)C(O)=C(C(=O)/C=C/c2ccco2)C1c1ccc(OC)cc1` (configuration not stated) belongs 97.9%.

Take `CCOC(=O)N1CCN(C(=O)CN(c2ccccc2)S(=O)(=O)c2ccc(F)cc2)CC1`: the % bound is 93.7%. The value for `CNC(C)c1ccc(OC)c(OC)c1` (configuration not stated) was 91%.

Take `CSc1n[nH]c(N)c1-c1ccccn1`: the % bound is 93.7%. For the molecule `COc1ccc(-c2cc(-c3cccs3)n(-c3nc(C)cc(=O)[nH]3)n2)cc1`, the % bound was 109%. Take `CC(C)n1c(-c2ccncc2)n[nH]c1=S`: the % bound is 98.6%. The value for `O=C(CN1CCSCC1)N/N=C/c1ccc(Br)cc1` was 101%. With `CNS(=O)(=O)c1ccc(NC(=O)C2CC3C=CC2C3)cc1` (configuration not stated), the % bound is 99.1%. For `Cc1[nH]c2ccccc2c1SCC(=O)Nc1nccs1`, the % bound was 108%.

Regarding `CC1=Nc2c(ccc3cccnc23)C1(C)C`, the % bound was 45.3% (active).

For the molecule `CCc1ccc2[nH]c(=O)c(Cc3ccccc3)c(O)c2c1`, the % bound is 98.2%.

On to `O=S1(=O)CC(S(=O)(=O)c2ccccc2)c2ccccc21` (configuration not stated), for which the % bound is 92.2%. In the case of `O=C(C1CCCN(S(=O)(=O)c2ccccc2)C1)N1CCN(c2ccc(F)cc2)CC1` (configuration not stated), the % bound is 102%. The value for `CC(C)NC(=O)C(C)Oc1ccc(S(N)(=O)=O)cc1` (configuration not stated) was 96.3%; that for `Cc1cccc(N2CCN(C(=O)N(C)C)CC2)c1C` was 77.7%. On to `O=C(Nc1c[nH]c2ccccc12)NC1CCCC1`, for which the % bound was 94.2%.

`COC(=O)Nc1ccc(S(=O)(=O)Nc2cc(OC)nc(OC)n2)cc1`: the % bound was 95.6%. As to `Cc1ccc2occ(CN3CCSCC3)c(=O)c2c1`, the % bound was 100%. On to `COc1ccc(CCNC(=O)Nc2ccccc2C)cc1OC`, for which the % bound is 91.4%. The value for `CCN1CCN(C(c2cccnc2)c2c(NC(C)=O)sc3c2CCCC3)CC1` (configuration not stated) was 109%; that for `O=C1C=C(Nc2ccccc2)C(=O)N1Cc1ccccc1` was 102%; that for `COc1ccc(CCC(=O)NCC#N)cc1` was 86.2%. The value for `COCn1c(=O)[nH]c2ccccc21` was 91.1%; that for `CCOC(=O)N1CCN(C(=S)Nc2ccc(Oc3ccccc3)cc2)CC1` was 92.1%. As for `CC(C)CCn1c(CO)cnc1S(=O)(=O)C(C)C`, the % bound was 86.9%. As to `COc1ccc(N2CC(NC(=O)NCC3CCCO3)CC2=O)cc1OC` (configuration not stated), the % bound was 110%. On to `O=C(CCN1C(=O)c2ccccc2C1=O)Oc1c(-c2ccco2)oc2ccccc2c1=O`, for which the % bound was 95%. As for `CCOC(=O)Nc1sccc1C(N)=O`, the % bound is 96.8%. To `O=C(c1ccc(Br)o1)n1cnc2ccccc21` belongs 104%. `NC(=O)c1cccc(NC(=O)C(F)(F)F)c1`: the % bound was 108%.

In the case of `O=C(CC(C(=O)O)n1cccn1)c1ccc(Br)cc1` (configuration not stated), the % bound is 98.3%. The value for `COc1cccc(CNc2ccc3c(c2)ncn3C)c1` was 107%; that for `COC(=O)CSc1nnc2c3ccccc3n(CCc3ccccc3)c2n1` was 104%; that for `CC(C)CC(=O)Nc1ccncc1` was 86%. With `Cn1c(=O)c2cc3c(=O)n(C)c(=O)c3cc2c1=O`, the % bound was 101%. To `O=C(O)CN1C(=O)/C(=C2/OC(=O)c3ccccc32)SC1=S` belongs 95.4%.

In the case of `CCN(CC)C(=O)/C=C/c1cccc2ccccc12`, the % bound is 101%. The value for `CN(C)c1ccc(/C=C2\SC(=Nc3ccccc3)N(CCO)C2=O)cc1` was 92.8%; that for `CC(C)N1C(=O)CNC1=S` was 98%. Turning to `CCCCN=Cc1c(O)n(-c2ccc(Cl)cc2)c(=O)[nH]c1=O`, the % bound was 85.2%. The value for `COc1ccc(OCC(=O)Nc2ccc(CN3CCOCC3)cc2)cc1` was 87.6%; that for `O=C(CCc1ccccc1)NNc1ccc(F)cc1` was 104%; that for `CSc1sc(C(=O)NC(=O)NCc2cccnc2)c(C)c1-c1ccon1` was 93.2%.

For `Cn1c(=O)n(Cc2ccco2)c(=N)c2c3c(sc21)CCCC3`, the % bound is 106%. To `CS(=O)(=O)N1CCN(C(=O)CSc2ccccc2)CC1` belongs 80.6%; to `O=C1CC2(CCCC2)C(=O)N1c1ccc(S(=O)(=O)NCc2ccco2)cc1Cl`, 94.5%. To `O=c1cc(-c2ccccc2)nc(SCc2ccccn2)[nH]1` belongs 93.4%; to `Cc1cc(C)c2c(N)c(-c3n[nH]c(=S)n3C)sc2n1`, 98.2%; to `COc1ccc(Cl)cc1NC(=S)N1CCCCC1CO` (configuration not stated), 94.6%. To `O=c1[nH]c(O)c(C=Nc2ccccc2)c(=O)[nH]1` belongs 101%.
